Rows were chosen to be rich in hits. Some 1.6% of all compounds tested hit in one or more screens of this group.
Hsp70 activator: transcriptional activators of Hsp70 | HeLa Hsp70 promoter luciferase reporter, luminescence; scaled: vehicle 0, proteasome-inhibitor control 100% | activation, % at 10 µM | actives 0.04% (n = 200,000);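 active means activation above the mean across all tested compounds plus 3 SD, cutoff set per campaign, cut at about 5.5% in these data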
p97 ATPase inh: blocks human p97 ATPase activity. P55072. recombinant p97 ATPase, Kinase-Glo ATP luminescence, 3 h. inhibition, % at 8 µM. actives 0.42% (n = 220,000). AID 1481; in the data active means inhibition above about 15%
Target sequence (P55072 whole entry, looked up): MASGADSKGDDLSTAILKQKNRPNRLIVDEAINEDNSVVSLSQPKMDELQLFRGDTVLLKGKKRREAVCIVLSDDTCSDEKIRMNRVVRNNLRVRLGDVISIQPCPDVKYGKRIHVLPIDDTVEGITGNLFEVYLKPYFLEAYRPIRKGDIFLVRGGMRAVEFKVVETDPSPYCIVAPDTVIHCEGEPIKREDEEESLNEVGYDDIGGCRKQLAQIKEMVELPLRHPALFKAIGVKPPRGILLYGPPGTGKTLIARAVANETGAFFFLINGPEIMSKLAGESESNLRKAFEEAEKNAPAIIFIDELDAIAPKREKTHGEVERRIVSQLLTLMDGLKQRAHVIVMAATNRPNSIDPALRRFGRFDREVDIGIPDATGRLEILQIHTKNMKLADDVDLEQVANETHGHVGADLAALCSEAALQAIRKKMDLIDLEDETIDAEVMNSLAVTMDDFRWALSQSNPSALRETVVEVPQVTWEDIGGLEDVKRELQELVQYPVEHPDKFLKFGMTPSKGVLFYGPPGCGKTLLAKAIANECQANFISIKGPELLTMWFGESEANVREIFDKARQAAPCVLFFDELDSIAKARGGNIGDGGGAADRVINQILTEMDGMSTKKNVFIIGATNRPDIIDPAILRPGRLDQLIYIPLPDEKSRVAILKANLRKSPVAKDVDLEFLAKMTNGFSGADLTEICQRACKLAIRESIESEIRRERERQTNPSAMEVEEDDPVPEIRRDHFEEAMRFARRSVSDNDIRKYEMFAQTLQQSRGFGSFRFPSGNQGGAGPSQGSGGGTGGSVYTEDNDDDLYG
HSV augment: increases HSV replication in cells; maximum fold increase; HSV replication augmentation in cells, fold increase; actives 0.005% (n = 220,000); AID 1956; in the data active means maximum fold increase above about 1.5; tested in PC3 cells
Redox H2O2 prof: compounds producing H2O2 with reducing agent – biochemical, NIH compound library profiling, artefact control for MLSCN library redox annotation, primary screen. DTT-dependent redox cycling H2O2, phenol red/HRP absorbance; 100% = 100 µM peroxide control, 0% = buffer. activation, % at 10 µM. actives 0.03% (n = 200,000);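 active means activation of at least 50% relative to the plate's high and low controls in the primary single-dose screen; inactive means activation below 50%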;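 further: compound incubated with DTT at 0.8 mM final as the reducing agent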
Wee1 degr inh: inhibitors of human Wee1 degradation. P30291. HeLa Luc-Wee1K328M stability, luciferase luminescence; 100% = proteasome inhibitor MG132 effect. reporter increase, % at 5 µM. actives 1.2% (n = 220,000);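 active means activation above the mean of all tested compounds plus 3 SD, set per screening run, cut at about 8.8% in these data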;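 further: cells exposed to compound for 20 h before luminescence read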
A number is an active result; – = inactive; ? = inconclusive; · = no result given.

SMILES	Hsp70 activator	p97 ATPase inh	HSV augment	Redox H2O2 prof	Wee1 degr inh
COCCNC(=O)C12CC3CC(C1)CC(c1ccccc1)(C3)C2	–	–	–	–	11
O=C1/C(=C/N(C(=O)c2ccco2)c2ccc(Cl)cc2)Sc2ccccc21	–	–	–	–	9.4
COc1ccc(NC(=O)COC(=O)Cc2c[nH]c3ccccc23)cc1OC	–	–	–	–	–
Cc1onc(-c2ccccc2)c1-c1ccnn1S(=O)(=O)c1ccc(Cl)cc1	·	–	–	·	10
O=C(NC(=S)Nc1ccccc1F)c1ccc(Br)o1	–	–	–	–	11
COc1ccc2oc(C(=O)C3CC3)c(N)c2c1	–	–	–	–	9.6
CCCCN(C)C(=O)c1cc2cc3cc(OC)ccc3nc2o1	–	–	–	–	10
Nc1c(C2=NCCO2)nnn1Cc1ccccc1	–	–	–	–	9.2
C/C(=N/Oc1nc(C)cc(C)n1)c1ccc(Br)cc1	–	–	–	–	–
O=C(N1CCCC1)C12CC3CC(CC(C3)C1)C2	–	–	–	–	–
CC(O)/C=C/C1OC(=O)CC1Nc1ccc(C=O)cc1 (configuration not stated)	–	–	–	–	11
COCCNC(=O)c1ccc2c(c1)nc(C)n2-c1cccc(F)c1	–	–	–	–	–
CCOc1ccc(NC(=O)c2c(OC)cccc2OC)cc1	–	–	–	–	–
CN(C)c1ccc(C(CC(=O)c2ccccc2)C2CCCCC2=O)cc1 (configuration not stated)	–	–	–	–	–
CCCCN(C(=O)CNC(=O)c1cccs1)C(C(=O)NC1CCCC1)c1ccncc1 (configuration not stated)	–	–	–	–	–
COCCCNC(=S)Nc1cccc2ncccc12	–	–	–	–	9.2
O=C1COc2ccc(C(=O)COC(=O)Cc3ccsc3)cc2N1	–	–	–	–	10
COc1ccc(N2CCN(C(=O)Nc3ccccc3Cl)CC2)cc1	–	–	–	–	–
CC1CCCCN1S(=O)(=O)c1ccc2c(c1)CCN2C(=O)C1CCC1 (configuration not stated)	–	–	·	–	8.8
CC1CCN(C(=O)CNC(=O)Cc2ccccc2)CC1	–	–	–	–	–
Cc1onc(-c2ccc(Cl)cc2Cl)c1-c1csc(N/N=C/c2ccccc2Cl)n1	·	–	–	·	9.7
O=C(CC1S/C(=N/N=C/c2c[nH]c3ccc(OCc4ccccc4)cc23)NC1=O)Nc1ccccc1 (configuration not stated)	–	–	–	–	8.9
Cc1ccccc1NC(=O)c1ccc([N+](=O)[O-])o1	–	–	–	–	9.0
CN(c1ccccc1)S(=O)(=O)c1cccc(NC(=O)CSc2n[nH]c(N)n2)c1	·	–	–	·	–
Cn1ncc2c(NNC(=O)c3ccccc3Cl)ncnc21	–	–	–	–	9.3
SMILES	Hsp70 activator	p97 ATPase inh	HSV augment	Redox H2O2 prof	Wee1 degr inh
CS(=O)(=O)N1CCCC(C(=O)NCCCN2CCc3ccccc3C2)C1 (configuration not stated)	–	–	–	–	–
Cc1ccc(CNC(=O)Nc2cccs2)cc1	–	–	–	–	9.1
CN(C)c1ccc(C2N(C(=O)N3CCOCC3)CCN2S(=O)(=O)c2ccccc2)cc1 (configuration not stated)	–	–	–	–	–
CC(=O)c1c(O)cc(O)cc1CC(=O)O	–	–	–	–	–
Cc1ccc(C(=O)Nc2ccccc2OC(F)F)cc1	–	–	–	–	–
CC(C)COc1ccc(CNC(=S)N/N=C/c2ccc([N+](=O)[O-])cc2)cc1	–	–	–	–	10
Nc1nc(N)c(N=Nc2ccc(C(=O)O)cc2)c(N)n1	·	–	–	·	–
Cc1nc2cc(NC(=O)Nc3ccc(N4CCOCC4)cc3)ccc2n1C	–	–	–	–	10
O=C(O)c1ccc(NS(=O)(=O)c2ccc(Cl)cc2)cc1	–	–	–	–	–
O=C(CNC(=O)c1cccs1)NCC(=O)OCc1cccc(Cl)c1	–	–	–	–	–
CCOc1ccccc1N(CC(=O)N1CCOCC1)S(=O)(=O)c1ccc(SC)cc1	–	–	–	–	–
O=C(Nc1ccccc1N1CCOCC1)c1ccc2c(c1)OCO2	–	–	–	–	–
CC(C)c1ccc2oc(=O)cc(CN3CCN(c4ccc(F)cc4)CC3)c2c1	–	–	–	–	–
CCSc1nc2n(n1)C(c1cccc(F)c1)C1=C(CCCC1=O)N2 (configuration not stated)	–	–	–	–	–
Cn1c(=O)c2c(nc(OCc3ccc4c(c3)OCO4)n2Cc2ccccc2Cl)n(C)c1=O	–	–	–	–	9.2
CC(C)C[C@@H]1NC(=O)[C@H](Cc2ccc(O)cc2)NC(=O)c2cc([N+](=O)[O-])cc(I)c2NCCC[C@@H](C(N)=O)NC1=O	–	16	–	–	–
CSc1ncccc1C(=O)Nc1nc2ccc(S(C)(=O)=O)cc2s1	–	–	–	–	8.9
CCCC(=NCCc1c(C)[nH]c2ccccc12)C1=C(O)CC(c2ccccc2)CC1=O (configuration not stated)	–	–	–	–	–
CC(=O)c1c(C)oc2ccc(N(C(C)=O)S(=O)(=O)c3cccc4cccnc34)cc12	·	–	–	·	–
C/C(CCN1CCCCc2nc(C)c(C)cc21)=N\O[C@H](C)c1cn([C@H](CO)Cc2ccccc2)nn1	–	–	·	–	–
O=C(Nc1ccccn1)c1sc2cccc(F)c2c1Cl	–	–	–	–	–
O=C(O)c1ccc(N=Nc2c(O)[nH]c3cc(Cl)ccc23)cc1	·	–	?	·	12
CC1CCCC(NC(=O)C2c3ccccc3C(=O)N2Cc2cccs2)C1C (configuration not stated)	–	–	–	–	–
CCSc1nnc(NC(=O)CSc2nnc(C)c(=O)n2N)s1	–	–	–	–	–
Cc1cc(C)nc(Oc2ccc(Br)cc2Br)n1	–	–	–	–	9.1
SMILES	Hsp70 activator	p97 ATPase inh	HSV augment	Redox H2O2 prof	Wee1 degr inh
CC(=O)c1ccc(N(C(=O)c2csnn2)C(C(=O)NC(C)(C)C)c2cccs2)cc1 (configuration not stated)	–	–	–	–	–
O=C(Nc1nc2ccc(S(=O)(=O)N3CCCC3)cc2s1)C1CCCCC1	–	–	·	–	11
Cc1nc2c3cc(F)ccc3n(CCN3CCCCC3)c2s1	–	–	–	–	9.7
Cc1ccc(S(=O)(=O)N2CCN(Cc3nc4ccccc4[nH]3)CC2)cc1C	–	–	–	–	–
COc1cccc(NC(=O)C(=S)NC2CCCCC2)c1	–	–	–	–	9.7
CC1(C)Cc2ccccc2-c2n[nH]c(=S)n21	–	–	–	–	9.5
O=C(COC(=O)CNC(=O)C12CC3CC(CC(C3)C1)C2)Nc1ccccc1	–	–	–	–	–
Cc1cc(C(=O)OCC(=O)Nc2cccc(S(=O)(=O)N(C)C)c2)c2ccccc2n1	–	–	–	–	11
Cc1ccc2[nH]c(=O)c(CN(C)C(=O)c3cccs3)cc2c1	–	–	–	–	–
Cc1ccnc(NC(=O)Nc2ccc(Br)cc2Cl)c1	–	–	–	–	9.5
Cc1c(NC(=O)COC(=O)CCC(=O)c2ccc(Cl)cc2)c(=O)n(-c2ccccc2)n1C	–	–	–	–	9.4
